97 compounds from PubChem BioAssay AID430 (Sanford-Burnham Center for Chemical Genomics, 2006) can be followed below.

The structures appear in SMILES notation. About 1,100 (1.7%) of roughly 63,000 compounds were called active. No stated cut-off is given here; in the data, active means cytotoxicity above about 50%; inactive means the rest. The entries come from a sample that favours actives as a whole. Potency and affinity values are given separately.

The test can be described thus: HPDE-C7 pancreatic duct cell viability loss – fluorescence, HTS (AID 430).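 Further: cells exposed to compound for 48 hours before viability readout; 0% = vehicle and 100% = reference cytotoxic drug.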 Particulars: HPDE-C7 pancreatic duct cells viability, at 10 µM, active compounds read high.
As to `COc1cc(C2CC(=O)c3cnc(N4CCN(Cc5ccccc5)CC4)nc3C2)cc(OC)c1OC` (configuration not stated), the cytotoxicity was 46% (inactive). Next, `COC(=O)c1ccc(CSc2ncnc3c2nnn3-c2ccc(OC)cc2)o1`: -1% (inactive); `Fc1cccc2sc(Nc3nnc(-c4ccccc4)o3)nc12`: 53.3% (active); `O=C(c1ccco1)N1CCN(C(=O)c2cccc3c2C(=O)N(C2CCCCC2)C3)CC1`: -10% (inactive). `Cc1ccc(NC(=O)CS(=O)CC(=O)Nc2cccc(C)c2C)cc1F` (configuration not stated): the cytotoxicity was -15.9% (inactive). `O=C(Nc1ccc(N2CCOCC2)cc1)C1CCCN(S(=O)(=O)c2ccccc2)C1` (configuration not stated): the cytotoxicity is 0.2% (inactive). In the case of `Cc1noc(C)c1S(=O)(=O)Nc1ccc(C(=O)N2CCN(c3ccc(Cl)cc3)CC2)cc1`, the cytotoxicity was -12.9% (inactive). On to `C(=C\c1ccccc1)/CSc1nnc(-c2cnccn2)n1Cc1ccco1`, for which the cytotoxicity was -10.9% (inactive). For `Cc1c(C(=O)OCCOC(C)C)[nH]c2c1C(=O)CC(C)(C)C2`, the cytotoxicity is -12% (inactive). Consider `COc1ccc(NC(=O)c2cc3n(n2)C(C(F)(F)F)CC(c2ccc4c(c2)OCO4)N3)cc1OC` (configuration not stated), for which the cytotoxicity was 63.9% (active). For `COC(=O)C1CCN(C(=O)C(C)Oc2ccc(Cl)cc2Cl)CC1` (configuration not stated), the cytotoxicity was -16.4% (inactive). On to `CCOc1ccccc1C1CC(=O)NC2=C1C(=O)CC(C)(C)C2` (configuration not stated), for which the cytotoxicity was 9.7% (inactive).

Turning to `CC12CC(NC(=O)N1c1cccc(C(=O)NCc3ccc4c(c3)OCO4)c1)c1cc(Cl)ccc1O2` (configuration not stated), the cytotoxicity was 27.3% (inactive). Under `Cc1ccc(C(N)=S)c(C)c1` stands -27.6% (inactive); under `COc1cccc(CN(Cc2cccnc2)S(=O)(=O)c2ccc(-n3cnnn3)c(C)c2)c1OC`, -18% (inactive).

Turning to `Cc1cc2n(n1)C(c1ccccc1)Nc1ccccc1-2` (configuration not stated), the cytotoxicity was -1.8% (inactive). As to `O=C(COC(=O)C1CCN(C(=O)c2ccc(Cl)cc2)CC1)c1ccco1`, the cytotoxicity is 1.1% (inactive). For `CC1(C)CC(=O)C=C(Nc2cccc(O)c2)C1`, the cytotoxicity was 1.7% (inactive).

Turning to `Cc1ccc(NCC(O)C(O)C(O)CO)cc1C` (configuration not stated), the cytotoxicity was 53.3% (active). On to `COc1ccc(CCNC(=O)C2CCCN(S(=O)(=O)c3cccc4nonc34)C2)cc1OC` (configuration not stated), for which the cytotoxicity was -21.9% (inactive).

Turning to `CC(=O)Nc1ccc(S(=O)(=O)N2CCCc3ccccc32)cc1`, the cytotoxicity was 37.8% (inactive). Regarding `COCc1cc(CN2CCCC2)c(O)c2ncccc12`, the cytotoxicity was -11.9% (inactive). Under `O=S(=O)(NCCOc1ccc(F)cc1)c1ccc2c(c1)OCCO2` stands -5.3% (inactive); under `O=C(CCS(=O)(=O)c1cccc2nsnc12)N1CCN(C(=O)c2ccco2)CC1`, -15.9% (inactive). Under `Cn1nnc(NC(=O)c2ccc(C(C)(C)C)cc2)n1` stands -6.6% (inactive). For the compound `COc1ccc(-c2nnc(NC(=O)c3ccc(S(=O)(=O)N4CCCc5ccccc54)cc3)o2)cc1`, the cytotoxicity was 53.1% (active).

For the compound `COC(=O)c1[nH]c2c(c1C)C(=O)CC(c1cccs1)C2` (configuration not stated), the cytotoxicity was 70.9% (active).

For `COc1ccccc1-n1cnc2cc(NC(C)=O)ccc21`, the cytotoxicity is -8.6% (inactive). Under `CCOC(=O)c1[nH]c2ccc(OCC)cc2c1NC(=O)CN1CCN(c2ccccn2)CC1` stands 8.8% (inactive); under `CCCCOc1ccccc1C1CC(=O)NC2=C1C(=O)CCC2` (configuration not stated), 71.2% (active); under `COc1ccccc1-n1c(SCC(=O)NC(C)(C)C)nnc1-c1ccco1`, 3.2% (inactive). As to `COc1cccc(C2=NOC(C(=O)NCc3ccco3)C2)c1` (configuration not stated), the cytotoxicity was 40.7% (inactive).

As to `CC(=O)Nc1cccc(NC(=O)c2ccco2)c1`, the cytotoxicity is -14.2% (inactive).

As to `COc1ccc(OC)c(Nc2nc(-c3sc(C)nc3C)cs2)c1`, the cytotoxicity was 7.9% (inactive).

In the case of `Cc1nnc(SCCn2c(N3CCN(C)CC3)nc3c2c(=O)n(C)c(=O)n3C)s1`, the cytotoxicity was -5.2% (inactive). On to `Cc1ccc(NC(=O)c2nnn(-c3cc(C)cc(C)c3)c2N)cc1`, for which the cytotoxicity is 55.6% (active). Next, `CCn1c(Cc2ccc(OC)cc2)nnc1SCC(=O)Nc1nc2ccccc2s1`: -6% (inactive); `COc1ccc(C2C=C(c3ccccc3)Nc3nnnn32)cc1` (configuration not stated): -3.3% (inactive). Consider `COC(=O)c1ccccc1NS(=O)(=O)c1ccc2c3c(cccc13)C(=O)N2`, for which the cytotoxicity was 24.2% (inactive). On to `N#Cc1c(-c2cccs2)cc(-c2ccccn2)nc1N`, for which the cytotoxicity is 42.3% (inactive). Next, `CCn1c(CNC(=O)C(C)(C)C)nc2ccccc21`: -1.1% (inactive). Next, `c1ccc2c(SCc3cn4cccnc4n3)ncnc2c1`: 13.3% (inactive).

With `CC(C)COc1cccc(C(=O)Nc2ccc(S(=O)(=O)N3CCOCC3)cc2)c1`, the cytotoxicity is 16.1% (inactive). With `Nc1nonc1-c1nc2ccccc2n1Cc1ccccc1`, the cytotoxicity is -38.3% (inactive). For the compound `Cn1c(Cn2c(=O)sc3ccccc32)nnc1SCc1ccc(F)cc1`, the cytotoxicity is -3.2% (inactive). On to `COc1cccc(N2CCN(Cc3coc4c(Cl)cc(Cl)cc4c3=O)CC2)c1`, for which the cytotoxicity is 61.8% (active).

On to `CC(C)c1ccc(OC(=O)NCCO)cc1`, for which the cytotoxicity was -0.9% (inactive). Under `Cc1ccc(-c2c3c(=O)n(C)c(=O)n(C)c3cn2Cc2ccccn2)cc1` stands -3.1% (inactive); under `O=C(NCC1COCCO1)C1CCN(S(=O)(=O)c2ccccc2)CC1` (configuration not stated), -6.9% (inactive).

For the compound `Cc1cccc(-c2nnn(CC/C(N)=N/O)n2)c1`, the cytotoxicity is 2.8% (inactive).

As for `COc1ccc(Cl)cc1NC(=O)C1CCCN(S(=O)(=O)c2cccc3nonc23)C1` (configuration not stated), the cytotoxicity is -12.6% (inactive). Under `CC(=O)CCc1c(C)[nH]c2ccccc2c1=O` stands -19.6% (inactive); under `Cc1ccc2c(c1)NC(=O)C(CC(=O)N(C)Cc1ccccc1)O2` (configuration not stated), 1.5% (inactive); under `c1ccc(-c2ccc(OCCOCCn3cncn3)cc2)cc1`, -14.6% (inactive). As for `N#Cc1c(-c2ccco2)nc(SCC(=O)Nc2cccc(Cl)c2)[nH]c1=O`, the cytotoxicity was 19% (inactive). Turning to `c1coc(-c2nc3nc4ccccc4n3nc2-c2ccco2)c1`, the cytotoxicity was 77.5% (active). On to `COc1ccc(C(=O)Oc2ccc3c(c2)OCO3)cc1OC`, for which the cytotoxicity was -13.3% (inactive). Regarding `Cn1c(Cl)cnc1C1CC(=O)c2cc(Cl)ccc2O1` (configuration not stated), the cytotoxicity is 69.6% (active). Next, `NC(=O)c1nn(-c2ccccc2)nc1NC(=O)CN1CCCCC1`: -13.3% (inactive); `CCOc1ccc(NC(=O)c2ccccc2NC(=O)CN2CCN(C(C)=O)CC2)cc1`: -0.6% (inactive). Turning to `c1csc(-c2csc(-c3cccs3)n2)c1`, the cytotoxicity was -4.7% (inactive). On to `Cc1cc(C)nc(-n2nc(C)cc2NC(=O)CN2CCC(C)CC2)n1`, for which the cytotoxicity is 0.1% (inactive).

With `CCOCCOC(=O)c1[nH]c2c(c1C)C(=O)CC(c1ccc(N(C)C)cc1)C2` (configuration not stated), the cytotoxicity is -3.3% (inactive). On to `Cc1cc(NC(=O)CCCS(=O)(=O)c2nc(-c3cccs3)cc(C(F)(F)F)n2)no1`, for which the cytotoxicity was 3.6% (inactive). For `CC1(N2CCOCC2)CC2(O)C(=[N+]1[O-])CCc1nonc12` (configuration not stated), the cytotoxicity is 12.8% (inactive). Under `Cc1nc2ccccn2c(=O)c1CCN1CCC(C(=O)c2ccc(F)cc2)CC1` stands -14.3% (inactive); under `CCCc1nc(SCC(=O)N2CCCc3ccccc32)c2c(=O)n(C)c(=O)n(C)c2n1`, 77% (active); under `COc1ccc(-c2nnc(Nc3nc4c(OC)cccc4s3)o2)cc1`, 85.9% (active). With `O=S1(=O)Nc2c(ccc3cccnc23)-c2ccccc21`, the cytotoxicity was 90.9% (active). Next, `COC(=O)c1c(NC(=O)c2ccoc2C)sc2c1CCC2`: -21% (inactive).

For `COc1ccc(-c2nc3ccccc3s2)cc1O`, the cytotoxicity is -5.7% (inactive). Consider `CCOC(=O)N1CCN(c2ccc(C(=O)c3ccccc3)cc2F)CC1`, for which the cytotoxicity is 7% (inactive).

Consider `CCOc1ccc(-c2cc(C(=O)N3CCN(C)CC3)c3ccccc3n2)cc1`, for which the cytotoxicity is -8.5% (inactive). Turning to `COc1ccc(-c2nc(-c3cccs3)c(-c3cccs3)[nH]2)cc1O`, the cytotoxicity is 71.6% (active). As for `Cc1ccc(/C=c2/sc3nnc(-c4ccccc4Cl)n3c2=O)o1`, the cytotoxicity is 69.7% (active). For the compound `Cc1ccc2cc3c(N)c(C(=O)N4CCOCC4)sc3nc2c1`, the cytotoxicity is -0.1% (inactive).

Turning to `O=S(=O)(c1cccc(Cl)c1Cl)N1CCCCC1`, the cytotoxicity was -8.6% (inactive). As for `COCc1nnc(NC(=O)c2ccc(S(=O)(=O)N(C)c3ccccc3)cc2)o1`, the cytotoxicity was 42.1% (inactive). As to `NC1=NC(c2cn(-c3ccccc3)nc2-c2cccs2)n2c(nc3ccccc32)N1` (configuration not stated), the cytotoxicity is 54.9% (active).

As to `Cc1ccc2[nH]c3c(c2c1)CCc1cn[nH]c1-3`, the cytotoxicity was 43.6% (inactive).

`C/C=C(\CS(=O)(=O)c1ccccc1)S(=O)(=O)c1ccccc1`: the cytotoxicity is 35.4% (inactive). With `O=C(CCCOc1ccc(Cl)cc1)N1CCOCC1`, the cytotoxicity was -10.1% (inactive). Consider `COc1ccc(C2C3=C(CC(c4ccco4)CC3=O)Nc3ccccc3N2C(C)=O)cc1` (configuration not stated), for which the cytotoxicity was -12.7% (inactive). On to `COc1cccc(OCC(O)CN2CCC(C)CC2)c1` (configuration not stated), for which the cytotoxicity was 0.1% (inactive). For `CCOc1ccc(NC(=O)CSc2nnc(Cc3cccn3C)n2-c2ccc(OC)cc2)cc1`, the cytotoxicity is -17.3% (inactive). On to `Cc1ccccc1-c1nnc2s/c(=C\c3ccc(N(C)C)cc3)c(=O)n12`, for which the cytotoxicity was 2.2% (inactive). Next, `CCOc1cccc(C(=O)Nc2ccc(N3CCN(S(C)(=O)=O)CC3)cc2)c1`: -6.2% (inactive); `COc1ccc(CNC(=O)c2cc(-c3ccccc3O)n[nH]2)cc1`: -14.7% (inactive). With `O=C(CCc1ccccc1)Nc1ccncc1`, the cytotoxicity is 0.1% (inactive). In the case of `COc1cc(C2C(C#N)=C(C)NC3=C2C(=O)CC(C)(C)C3)ccc1O` (configuration not stated), the cytotoxicity was -9.2% (inactive). On to `CCc1c(C)nc2ncnn2c1NCCc1ccc(OC)c(OC)c1`, for which the cytotoxicity was 4.7% (inactive). On to `c1ccc(N(c2ccccc2)c2nc(N3CCOCC3)nc(N3CCOCC3)n2)cc1`, for which the cytotoxicity was 4.8% (inactive).

Regarding `C=C(C)COc1ccc2c3c(c(=O)oc2c1OCC(=C)C)CCC3`, the cytotoxicity is 11.5% (inactive). For the compound `CC(=O)Nc1ccc(S(=O)(=O)N2CCN(c3cc(C)ccc3C)CC2)cc1`, the cytotoxicity was 7.6% (inactive).

For `O=C(CN1CCCC(O)C1)N1c2ccccc2Sc2ccc(C(F)(F)F)cc21` (configuration not stated), the cytotoxicity is 24% (inactive). In the case of `C=CCOc1nc2c(c(=O)n(C)c(=O)n2C)n1Cc1ccc(Cl)cc1`, the cytotoxicity is 59.6% (active). Turning to `O=C(O)CCC(=O)Nc1ccc(C(=O)OC2CCCCC2)cc1`, the cytotoxicity is -4.7% (inactive).
